PubChem BioAssay
Active and inactive are the calls of the source. Unless noted, no rule for the calls is given here.

Experiments:
[1] = anti-His antibody binders, primary screen, artefact control for SMM control protein annotation, biochemical, small-molecule microarray, 635 nm fluorescence (AID 1128); details: anti-His Alexa647 antibody binding, higher = more signal;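 also: score merges feature fluorescence with signal-to-noise for each printed compound spot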
[2] = tested on: Human papillomavirus type 1a E7 protein (residues 1-88); assay: HPV1a E7 small-molecule binders, primary screen, biochemical, small-molecule microarray, residues 1-88, 635 nm (AID 1129); details: small-molecule microarray binding, fluorescence 635 nm; higher = more signal
[3] = target: Focal adhesion kinase 1 (Homo sapiens) (UniProt Q05397); assay: small-molecule microarray binders of FAK, primary screen, biochemical, 635/667 nm fluorescence, BSA, DTT (AID 1130); details: PTK2 binding, 635 nm fluorescence, higher = more signal;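 also: composite of spot emission at 667 nm and signal to noise over triplicate slides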
[4] = tested on: Fibrinogen (Alexa647-labelled); assay: fibrinogen binders on compound microarrays, profiling panel, artefact control for SMM control-protein annotation, biochemical, small-molecule microarray, 635/667 nm fluorescence (AID 1131); details: fibrinogen-A647 binding fluorescence, higher = more signal;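 also: z-score merges 667 nm fluorescence with per-spot signal-to-noise over triplicate slides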
[5] = target: Follistatin (Homo sapiens) (UniProt P19883); assay: follistatin binders on small-molecule microarrays, primary screen, biochemical, small-molecule microarray, 635/667 nm fluorescence (AID 1132); details: FST binding, 635 nm fluorescence, higher = more signal
[6] = target: Fibroblast growth factor 2 (Homo sapiens) (UniProt P09038); assay: FGF2 binders on small-molecule microarrays, primary screen, biochemical, small-molecule microarray, 635/667 nm fluorescence (AID 1133); details: small-molecule microarray binding, FGF2, fluorescence 635/667; higher = more signal
[7] = mitochondrial membrane potential change in A549 cells, profiling panel, cell-based, JC-1 fluorescence, basal, 24 h, 100 nL (AID 1138); details: higher = more signal;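 also: A549 lung adenocarcinoma cells under basal conditions with no added stimulus; test concentration not given here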
[8] = tested on: Lefty1; assay: Lefty1 binders on small-molecule microarrays, primary screen, biochemical, small-molecule microarray, 635/667 nm fluorescence (AID 1139); details: small-molecule microarray binding, fluorescence 635/667; higher = more signal
[9] = tested on: wheat germ agglutinin (Triticum aestivum), Alexa647-labelled; assay: wheat germ agglutinin binders on compound microarrays, profiling panel, artefact control for SMM control-protein annotation, biochemical, small-molecule microarray, 635/667 nm fluorescence (AID 1140); details: WGA-A647 binding, 635 nm fluorescence, higher = more signal;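 also: score merges 667 nm feature emission with signal to noise over triplicate slides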
[10] = target: Luciferin 4-monooxygenase (Photinus pyralis) (UniProt P08659); assay: firefly luciferase enzyme inhibitors, primary screen, biochemical, luminescence, purified enzyme, 2006 set (AID 1141); details: SteadyGlo luminescence, 30 min, higher = more signal, called active from +8 up or from −8 down;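 also: cell-free assay with purified firefly luciferase at 100 ng per well in PBS; test concentration not given here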
[11] = tested on: Wnt5a (protein binding on small-molecule microarray); assay: Wnt5a binders on small-molecule microarray, primary screen, biophysical, 635/667 nm fluorescence (AID 1142); details: 635 nm fluorescence, higher = more signal;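 also: fluorescence read at 667 nm with signal to noise per printed feature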
[12] = cell viability in Huh7 cells, primary screen, cytotoxicity control for HCV replication inhibitor project, CellTiter-Glo luminescence, basal, 48 h (AID 1143); details: Huh7 HCV replicon, higher = more signal, called active from +8 up or from −8 down;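 also: Huh7 hepatoma cells carrying a hepatitis C replication reporter with no stimulus; test concentration not given here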
[13] = P. aeruginosa biofilm formation inhibitors, primary screen, PAO1 strain, BacTiter-Glo luminescence, LB-PBS (AID 1144); details: 12 h, higher = more signal
[14] = CREB reporter modulators without forskolin, primary screen, cell-based, PC12, CRE-LacZ reporter, unstimulated (AID 1145); details: no forskolin, luminescence, 4.5 h, higher = more signal, called active from +8 up or from −8 down
[15] = CREB reporter modulators under forskolin, primary screen, cell-based, PC12, CRE-LacZ reporter, forskolin-stimulated (AID 1146); details: luminescence, 4.5 h, higher = more signal, called active from +8 up or from −8 down;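 also: PC12 cells with 6xCRE LacZ reporter stimulated by forskolin 10 µM; beta-galactosidase reporter signal reflecting CREB driven transcription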
[16] = target: Streptavidin (Streptomyces avidinii) (UniProt P22629); assay: streptavidin binders on small-molecule microarray, primary screen, artefact control for SMM compound annotation, biophysical, 635/667 nm fluorescence (AID 1147); details: streptavidin binding, higher = more signal;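 also: signal reflects streptavidin binding to arrayed compounds as a control protein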
[17] = small-molecule binders of probe aInhba, primary screen, biochemical, small-molecule microarray, 635/667 nm fluorescence (AID 1148); details: higher = more signal;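 also: score merges 667nm spot fluorescence with signal-to-noise for antibody binding to printed compounds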
[18] = target: Torsin-1A (Homo sapiens) (UniProt O14656); assay: torsin A binders from cell lysate, primary screen, small-molecule microarray, wild-type, 635/667 nm (AID 1149); details: COS7 hTOR1A-WT lysate, 635 nm fluorescence, higher = more signal
[19] = target: Torsin-1A (Homo sapiens) (UniProt O14656); assay: small-molecule binders of mutant TOR1A in lysate, primary screen, cell lysate, small-molecule microarray, COS7 lysate, 635/667 nm fluorescence (AID 1150); details: COS7 hTOR1A mutant lysate, 635 nm fluorescence, higher = more signal;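 also: score pools 667 nm emission and signal to noise measuring lysate protein binding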
[20] = tested on: Sonic hedgehog protein (Shh); assay: small-molecule binders of Shh protein, primary screen, biochemical, small-molecule microarray, 635/667 nm fluorescence (AID 1151); details: small-molecule microarray binding, 635 nm fluorescence; higher = more signal;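 also: Shh protein binding to compounds spotted on small-molecule microarray slides; score combines spot fluorescence intensity with signal-to-noise across triplicate slides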

Sequence of Follistatin (Homo sapiens) (P19883 whole entry, looked up): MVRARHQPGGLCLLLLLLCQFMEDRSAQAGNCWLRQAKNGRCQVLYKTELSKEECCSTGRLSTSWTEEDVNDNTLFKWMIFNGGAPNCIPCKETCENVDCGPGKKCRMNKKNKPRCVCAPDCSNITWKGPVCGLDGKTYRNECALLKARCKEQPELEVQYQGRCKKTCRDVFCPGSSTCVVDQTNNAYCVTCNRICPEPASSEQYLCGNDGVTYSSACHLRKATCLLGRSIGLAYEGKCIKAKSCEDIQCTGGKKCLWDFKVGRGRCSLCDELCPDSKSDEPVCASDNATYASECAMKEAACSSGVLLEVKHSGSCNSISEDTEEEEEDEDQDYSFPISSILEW
Sequence of Luciferin 4-monooxygenase (Photinus pyralis) (P08659 whole entry, looked up): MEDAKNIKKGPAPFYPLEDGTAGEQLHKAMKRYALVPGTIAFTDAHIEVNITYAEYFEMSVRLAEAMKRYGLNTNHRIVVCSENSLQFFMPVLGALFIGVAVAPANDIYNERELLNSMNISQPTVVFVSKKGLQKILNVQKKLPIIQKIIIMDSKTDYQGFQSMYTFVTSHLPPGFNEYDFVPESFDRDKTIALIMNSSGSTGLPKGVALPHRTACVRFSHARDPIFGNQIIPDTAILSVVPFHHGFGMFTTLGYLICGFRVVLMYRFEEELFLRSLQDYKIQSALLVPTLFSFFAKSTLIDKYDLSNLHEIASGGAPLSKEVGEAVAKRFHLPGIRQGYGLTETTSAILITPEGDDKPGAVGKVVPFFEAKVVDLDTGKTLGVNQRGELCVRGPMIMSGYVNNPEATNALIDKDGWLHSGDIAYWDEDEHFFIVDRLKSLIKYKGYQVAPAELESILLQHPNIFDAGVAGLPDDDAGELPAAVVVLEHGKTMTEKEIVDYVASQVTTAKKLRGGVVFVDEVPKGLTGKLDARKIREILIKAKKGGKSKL
Sequence of Fibroblast growth factor 2 (Homo sapiens) (P09038 whole entry, looked up): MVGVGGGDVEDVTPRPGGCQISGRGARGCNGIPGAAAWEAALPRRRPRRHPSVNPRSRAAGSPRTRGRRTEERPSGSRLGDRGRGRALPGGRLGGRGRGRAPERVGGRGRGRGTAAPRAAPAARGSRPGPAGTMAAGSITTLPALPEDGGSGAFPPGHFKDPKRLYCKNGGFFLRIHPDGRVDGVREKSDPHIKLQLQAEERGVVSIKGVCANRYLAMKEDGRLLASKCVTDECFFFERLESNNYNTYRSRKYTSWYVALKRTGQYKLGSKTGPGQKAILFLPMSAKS
Sequence of Torsin-1A (Homo sapiens) (O14656 whole entry, looked up): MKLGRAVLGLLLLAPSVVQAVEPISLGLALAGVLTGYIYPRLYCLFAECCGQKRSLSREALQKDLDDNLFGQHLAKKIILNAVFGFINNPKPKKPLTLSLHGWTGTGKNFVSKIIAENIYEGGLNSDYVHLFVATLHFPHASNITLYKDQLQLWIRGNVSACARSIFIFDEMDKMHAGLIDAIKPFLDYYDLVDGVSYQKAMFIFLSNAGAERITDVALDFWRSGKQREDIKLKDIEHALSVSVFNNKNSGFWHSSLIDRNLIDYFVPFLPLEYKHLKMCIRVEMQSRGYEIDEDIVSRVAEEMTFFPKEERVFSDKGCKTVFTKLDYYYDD
Sequence of Focal adhesion kinase 1 (Homo sapiens) (Q05397 whole entry, looked up): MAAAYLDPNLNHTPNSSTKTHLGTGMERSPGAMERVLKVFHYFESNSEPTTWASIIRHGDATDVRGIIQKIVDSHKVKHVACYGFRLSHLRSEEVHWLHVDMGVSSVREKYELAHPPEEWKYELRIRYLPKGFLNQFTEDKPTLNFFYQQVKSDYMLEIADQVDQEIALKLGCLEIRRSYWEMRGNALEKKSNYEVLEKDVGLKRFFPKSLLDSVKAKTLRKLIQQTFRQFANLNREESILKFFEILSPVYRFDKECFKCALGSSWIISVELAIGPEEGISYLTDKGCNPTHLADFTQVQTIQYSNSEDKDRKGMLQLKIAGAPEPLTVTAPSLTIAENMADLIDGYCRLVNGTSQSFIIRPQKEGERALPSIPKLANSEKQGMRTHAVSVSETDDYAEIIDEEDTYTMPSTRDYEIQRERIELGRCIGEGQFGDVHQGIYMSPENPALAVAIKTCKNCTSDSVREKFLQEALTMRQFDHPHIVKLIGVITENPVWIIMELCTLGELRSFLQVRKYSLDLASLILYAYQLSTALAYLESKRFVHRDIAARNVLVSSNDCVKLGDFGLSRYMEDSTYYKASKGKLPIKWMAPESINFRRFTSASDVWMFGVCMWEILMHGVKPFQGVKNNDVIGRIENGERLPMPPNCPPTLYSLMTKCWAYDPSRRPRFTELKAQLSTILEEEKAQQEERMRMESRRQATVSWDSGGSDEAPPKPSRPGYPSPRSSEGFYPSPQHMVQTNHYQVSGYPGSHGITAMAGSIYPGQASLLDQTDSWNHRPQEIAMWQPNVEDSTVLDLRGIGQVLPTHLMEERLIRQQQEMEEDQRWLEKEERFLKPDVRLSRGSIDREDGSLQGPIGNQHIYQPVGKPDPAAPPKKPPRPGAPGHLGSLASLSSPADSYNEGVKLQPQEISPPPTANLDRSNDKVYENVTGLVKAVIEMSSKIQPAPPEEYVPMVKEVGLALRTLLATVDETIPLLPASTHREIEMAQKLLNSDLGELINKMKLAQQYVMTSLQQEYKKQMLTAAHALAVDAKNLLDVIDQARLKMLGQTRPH
Sequence of Streptavidin (Streptomyces avidinii) (P22629 whole entry, looked up): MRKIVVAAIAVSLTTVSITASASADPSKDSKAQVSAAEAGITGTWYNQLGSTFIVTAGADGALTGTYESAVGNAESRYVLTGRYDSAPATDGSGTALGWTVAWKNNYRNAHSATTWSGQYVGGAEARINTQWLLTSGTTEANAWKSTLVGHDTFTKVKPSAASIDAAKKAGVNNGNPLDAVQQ

Structure (SMILES) | composite z-score [1] | composite z-score [2] | composite z-score [3] | composite z-score [4] | composite z-score [5] | composite z-score [6] | z-score [7] | composite z-score [8] | composite z-score [9] | z-score [10] | composite z-score [11] | z-score [12] | z-score [13] | z-score [14] | z-score [15] | composite z-score [16] | composite z-score [17] | composite z-score [18] | composite z-score [19] | composite z-score [20]
[N-]=[N+]=NCc1ccccc1[C@H]1OC(c2ccc(OCCCO)cc2)=N[C@@]1(CCS(=O)(=O)c1ccccc1)C(N)=O | 2.08 | 1.18 | 0.238 | 1 | 1.18 | 1.26 | -1.14 | -0.456 | 1.16 | -3.95 (inactive) | 0.524 | -0.0602 (inactive) | 0.456 (inactive) | -0.678 (inactive) | 0.237 (inactive) | 1.8 | 0.182 | 1.87 | 1.76 | -0.384
CC(C)CN1C(=O)[C@@]2(c3ccc([N+](=O)[O-])cc3)CC(=O)N(CC34CC5CC(CC(C5)C3)C4)[C@@H]2c2ccc(CO)cc21 | 2.34 | -0.636 | -0.253 | 0.233 | -1.16 | -1.14 | -0.422 | -0.969 | -0.323 | 0.0209 (inactive) | -0.765 | -4.16 (inactive) | -1.58 (inactive) | -0.348 (inactive) | 0.134 (inactive) | -0.877 | -0.128 | -1.22 | -1.08 | -1.51
Cc1ccc(F)cc1S(=O)(=O)N[C@@H]1CCN(Cc2ccc(Oc3ccccc3)cc2)C1 | 0.258 | -0.922 | -0.271 | 0.738 | 1.03 | 0.424 | 0.663 | 1.09 | 0.853 | 0.453 (inactive) | -0.123 | -4.83 (inactive) | 0.913 (inactive) | 0.677 (inactive) | 0.865 (inactive) | -0.235 | -0.0403 | 0.575 | 0.251 | 1.07
C=CC[C@@]12N=C(c3ccc(OCCCO)cc3)O[C@@H]1c1ccccc1N(CCS(=O)(=O)c1ccccc1)C2=O | 0.954 | 1.22 | 0.87 | 0.944 | 1.3 | 1.55 | 0.699 | 0.51 | 0.961 | -12.1 (active) | 0.518 | -3.23 (inactive) | -0.196 (inactive) | -0.744 (inactive) | -2.22 (inactive) | 1.41 | 0.136 | 0.558 | 0.264 | 1.62
CN(C)CCCNC(=O)[C@@]1(C)c2ccccc2C(=O)N(Cc2cc(C(F)(F)F)cc(C(F)(F)F)c2)[C@H]1c1ccc(CO)cc1 | -0.216 | -0.446 | -0.24 | -2.28 | -0.775 | -0.762 | -0.0872 | -1.03 | -0.973 | 0.386 (inactive) | -0.284 | -4.27 (inactive) | -0.391 (inactive) | 0.234 (inactive) | -0.227 (inactive) | -0.95 | 0.0275 | -0.639 | -0.774 | -0.584
